The list is not random: actives were taken first. Their share in the collection is about 8.1%.
SW480 rerep: inducers of DNA re-replication in SW480 colon cancer cells; SW480 DNA re-replication, Hoechst DNA content imaging, 48 h; Potency, µM (highest dose often 46.1 µM), without a hit: at the highest dose re-replication activation, most hits filed as activators; 340,000 compounds, 1.8% hits; AID 624297; further: % of control where 0% means no effect; nearly all actives have a fitted effect of over 55% in size
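Cells (250 per well) received 23 nL compound or DMSO by pin tool and were kept 48 hr at 37 C, 5% CO2. Nuclei were then stained with Hoechst for 40 min and scanned for DNA content.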
KB-V1 MDR tox: kills drug-selected multidrug resistant KB-V1 cells; KB-V1 MDR cells viability, CellTiter-Glo, 72 h; Potency, µM (top dose mostly 46.1 µM), hits mostly cytotoxic; 400,000 compounds, 3.4% hits; AID 1347076; further: on the % scale 0 is the no-effect control and ±100 the full control effect; nearly all actives have a fitted effect of over 60% in size
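Potencies derive from concentration-effect curves fitted to normalized luminescence (CellTiter-Glo) of KB-V1 cells treated for 72 h at 37 degrees C in phenol-red-free DMEM containing 10% FBS.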
MCF10A rereplic: DNA re-replication induction in MCF 10a cells. MCF 10A DNA re-replication, Hoechst nuclear intensity, 48 h. Potency, µM (doses to about 46.1 µM), inactives show at the highest dose activity, positive = re-replication, usual class: activators. AID 624296. 350,000 compounds, 2.9% hits; further: % of control where 0% means no effect; nearly all actives have a fitted effect of over 50% in size
KB-3-1 tox: kills parental KB-3-1 adenocarcinoma cells; KB-3-1 viability, CellTiter-Glo ATP luminescence, 72 h; 400,000 compounds, 1.4% hits; AID 1347075; Potency, µM (highest dose often 46.1 µM), hits mostly cytotoxic; further: on the % scale 0 is the no-effect control and ±100 the full control effect; nearly all actives have a fitted effect of over 60% in size
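Multi-concentration cytotoxicity screen in KB-3-1 cells grown in DMEM lacking phenol red with 10% FBS. After 72 h at 37 °C with compound, ATP-dependent luminescence was recorded.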
ELG1 repair inh: inhibitors of ELG1-dependent DNA repair in HEK293T cells; 330,000 compounds, 2.3% hits; Potency, µM (top dose mostly 46.1 µM), for the others: at the highest dose activity change, negative = inhibition, actives largely listed as inhibitors; HEK293T ELG1-luciferase reporter, luminescence, 16 h; DNA damage induced by 5-fluorouridine; further: on the % scale 0 is the no-effect control and ±100 the full control effect; nearly all actives have a fitted effect of over 55% in size
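Luminescence from the luciferase reporter, measured 30 min after ONE-Glo reagent at room temperature, was the read-out. Beforehand, 2,000 cells per well were exposed for 16 hr at 37 °C to 5-fluorouridine together with compound or vehicle.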
Starred values were filed as active, the others as inactive. The call rests on the fitted dose curve; in most records, active means well fitted curve in the direction sought with a large enough effect; inconclusive means small, poorly fitted or top-dose-only effect, or another doubt; inactive means no such curve, though single readings can be large; an effect the other way counts as inactive or inconclusive. Potency means the concentration at half of the fitted maximal effect.

Screening O=c1[nH]c(CSc2nc3ccccc3[nH]2)nc2c1cnn2-c1ccccc1 returned SW480 rerep 5.8%, KB-V1 MDR tox 10.3µM*, MCF10A rereplic inconclusive, KB-3-1 tox inactive and ELG1 repair inh 11.6µM*.
Cc1cccc(/C=C2/Sc3ccc(C(=O)NCCN4CCCC4)cc3NC2=O)c1 was read as SW480 rerep inconclusive, KB-V1 MDR tox inactive, MCF10A rereplic inconclusive, KB-3-1 tox inactive and ELG1 repair inh 0.0%.
CC(=O)Nc1nc(COc2ccccc2)cs1 was read as SW480 rerep -7.3%, KB-V1 MDR tox inactive, MCF10A rereplic 4.9%, KB-3-1 tox inactive and ELG1 repair inh inconclusive.
Screening C=CCNc1nc2c(c(=O)n(C)c(=O)n2C)n1CCCCCC returned SW480 rerep 0.9%, KB-V1 MDR tox 1.46µM*, MCF10A rereplic 15.2%, KB-3-1 tox 1.46µM* and ELG1 repair inh -14.2%.
CN(C)c1ccc(C(=O)OCC(=O)Nc2cccc(S(=O)(=O)N3CCCC3)c2)cc1 was read as SW480 rerep 3.8%, KB-V1 MDR tox 16.4µM*, MCF10A rereplic 9.6%, KB-3-1 tox inactive and ELG1 repair inh inconclusive.
Screening Cc1ccc(NC(=O)c2cnc3cc(C)ccn3c2=O)c(C)c1 returned KB-V1 MDR tox inactive and KB-3-1 tox inactive.
`COc1cccc(-c2cc(C(F)(F)F)n3ncc(C(=O)N4CCc5ccccc5C4)c3n2)c1` gave SW480 rerep -2.0%, KB-V1 MDR tox inactive, MCF10A rereplic 19.6%, KB-3-1 tox inactive and ELG1 repair inh 20.6µM*.
`O=C(Oc1ccc(Cl)c2cccnc12)c1cccc([N+](=O)[O-])c1` gave KB-V1 MDR tox inactive, MCF10A rereplic 3.66µM*, KB-3-1 tox inactive and ELG1 repair inh inconclusive.
Cc1ccc(C)c(N2CCN(C(=O)CN3C(=O)COc4ccc(S(=O)(=O)N5CCCC5)cc43)CC2)c1 was read as KB-V1 MDR tox inconclusive and KB-3-1 tox inactive.
Cc1ccc2c(c1)cc(CN(Cc1ccc3c(c1)OCO3)C(=O)c1ccccc1)c1nnnn12 was read as SW480 rerep 2.1%, KB-V1 MDR tox inactive, MCF10A rereplic 3.8%, KB-3-1 tox inactive and ELG1 repair inh 2.3%.
For Cc1ccc(/C=N/N(C)C2=NS(=O)(=O)c3ccccc32)o1 the results were ELG1 repair inh -25.0%.
Screening CCOc1ccc(CCN2C(=O)C(=O)N([C@@H](CC(C)C)CN3CCC[C@H]3CN3C(=O)C(=O)NC[C@@H]3Cc3ccccc3)C[C@@H]2Cc2ccc(O)cc2)cc1 returned KB-V1 MDR tox inactive and KB-3-1 tox inactive.
For Cc1ccccc1CN(CC(=O)Nc1cccc([N+](=O)[O-])c1)S(=O)(=O)c1ccc(Cl)cc1 the results were SW480 rerep inconclusive, KB-V1 MDR tox 5.8µM*, MCF10A rereplic 16.4%, KB-3-1 tox inactive and ELG1 repair inh inconclusive.
Screening Cc1ccc(CN(C)C(=O)c2cc(COc3cccc(C(F)(F)F)c3)on2)o1 returned SW480 rerep 7.2%, KB-V1 MDR tox inactive, MCF10A rereplic 13.3%, KB-3-1 tox inactive and ELG1 repair inh 7.3%.
Cc1c(C(=O)N(C)Cc2ccc(F)cc2)sc(=O)n1Cc1ccc(Cl)c(Cl)c1 was read as KB-V1 MDR tox inconclusive and KB-3-1 tox inactive.
For CCOC(=O)C1=C(CSc2nc(-c3ccccc3)ccc2C#N)OC(N)=C(C#N)C1c1ccc(OC)cc1 (stereo not given) the results were SW480 rerep inconclusive, KB-V1 MDR tox inactive, MCF10A rereplic 16.4µM*, KB-3-1 tox inactive and ELG1 repair inh inconclusive.
For CC1=C(C)CS(=O)N(S(=O)(=O)c2ccccc2)C1 (stereo not given) the results were SW480 rerep inconclusive, KB-V1 MDR tox inconclusive, MCF10A rereplic inconclusive, KB-3-1 tox inactive and ELG1 repair inh inconclusive.
CC(C)Cn1c(N)c(C(=O)COC(=O)c2ccc(Cl)cc2)c(=O)n(C)c1=O was read as SW480 rerep 1.1%, KB-V1 MDR tox inactive, MCF10A rereplic -30.3%, KB-3-1 tox inactive and ELG1 repair inh 18.3µM*.
Screening CCCn1c(C(O)c2ccc3c(c2)OCO3)nc2ccccc21 (stereo not given) returned SW480 rerep 14.6µM*, KB-V1 MDR tox inactive, MCF10A rereplic inconclusive, KB-3-1 tox inactive and ELG1 repair inh -18.8%.
For O=C(Oc1c(CN2CCOCC2)cc(Cl)c2cccnc12)c1ccc(F)cc1 the results were SW480 rerep inconclusive, KB-V1 MDR tox 3.26µM*, MCF10A rereplic 3.26µM*, KB-3-1 tox 5.8µM* and ELG1 repair inh inconclusive.

Screening results (PubChem)
